Measured values reported in PubChem BioAssay (NCATS).

What was measured:
[1] = qHTS profiling of the MIPE4 collection as inhibitors of Plasmodium falciparum (3D7) proliferation (AID 743344);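 further: scaled between DMSO vehicle wells and 0.29 µM artemisinin as full inhibition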; details: P. falciparum 3D7 in erythrocytes, SYBR Green DNA fluorescence, 72 h; at 28.5 µM unless noted
Method in brief: (§1)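 Parasite DNA was quantified by SYBR Green I fluorescence (ex 485, em 535 nm) after overnight lysis in saponin/Triton buffer at room temperature. Cultures at 0.3% parasitemia and 2.5% hematocrit were first exposed to compound for 72 h at 37 C; signals were normalised to artemisinin (0.29 uM) and vehicle wells.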

[2] = qHTS profiling of the MIPE4 collection as inhibitors of Plasmodium falciparum (DD2) proliferation (AID 743345); details: P. falciparum Dd2 in erythrocytes, SYBR Green DNA, 72 h; at 28.5 µM unless noted
Method in brief: as §1

[3] = qHTS profiling of the MIPE4 collection as inhibitors of Plasmodium falciparum (DD2) proliferation (Rep 2) (AID 743346); details: P. falciparum Dd2 in erythrocytes, SYBR Green DNA, 72 h; at 28.5 µM unless noted
Method in brief: as §1

[4] = qHTS profiling of the MIPE4 collection as inhibitors of Plasmodium falciparum (HB3) proliferation (AID 743347);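 further: plate controls were DMSO vehicle wells for no effect and artemisinin wells for full effect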; details: P. falciparum HB3 in erythrocytes, SYBR Green DNA, 72 h; at 28.5 µM unless noted
Method in brief: as §1

[5] = High-throughput drug toxicity screening in the BPDCN cell line Gen2.2 (AID 1224824); details: Gen2.2 BPDCN cells; at 45.8 µM (top of the series) unless noted;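 further: cells exposed to compounds for 48 h before reading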
Method in brief: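 Seed 500 exponentially growing Gen2.2 cells/well; add compounds by pin tool; incubate 48 h, 37 °C, 5% CO2; add CellTiter-Glo, 15 min RT; read luminescence. % activity vs DMSO (100%) and bortezomib (0%).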

[6] = High-throughput drug toxicity screening in the BPDCN cell line Cal-1 (AID 1224825); details: Cal-1 BPDCN cell viability, qHTS; at 45.8 µM (top of the series) unless noted
Method in brief: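 CellTiter-Glo luminescence after 48 h compound exposure; percent activity scaled with DMSO as 100% and bortezomib (9.2 uM final) as 0%. Cal-1 cells seeded at 500/well in RPMI, 10% FBS, no phenol red.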

CN(C)Cc1c(C(=O)NCCOc2ccc(C(=O)NO)cc2)oc2ccccc12
parasite growth, % of DMSO control [1]: 5.24% | parasite growth remaining, % of DMSO control (lower = more inhibition) [2]: 7.04% | parasite growth, % of control (lower = inhibition) [3]: 7.09% | growth, % of control [4]: 6.43% | cell viability, % of control (lower = more cytotoxic) [5]: 38.7% | viability (% of control) [6]: 5.5%

O=C(O)C1(Cc2cccc(Nc3nccs3)n2)CCC(Oc2cccc(Cl)c2F)CC1 (stereo not drawn)
parasite growth, % of DMSO control [1]: 63.9% | parasite growth remaining, % of DMSO control (lower = more inhibition) [2]: 98.3% | parasite growth, % of control (lower = inhibition) [3]: 59.5% | growth, % of control [4]: 92% | cell viability, % of control (lower = more cytotoxic) [5]: 88.8% | viability (% of control) [6]: 33.8%

CC(C)c1cnn2c(NCc3ccccc3)cc(N[C@@H](CO)[C@H](O)CO)nc12
parasite growth, % of DMSO control [1]: 21.9% | parasite growth remaining, % of DMSO control (lower = more inhibition) [2]: 61.8% | parasite growth, % of control (lower = inhibition) [3]: 21.4% | growth, % of control [4]: 14.5% | cell viability, % of control (lower = more cytotoxic) [5]: 3.01% | viability (% of control) [6]: 0.824%

CNC(=O)c1nn(C)c2c1C(C)(C)Cc1cnc(Nc3ccc(N4CCN(C)CC4)cc3)nc1-2
parasite growth, % of DMSO control [1]: 6.38% | parasite growth remaining, % of DMSO control (lower = more inhibition) [2]: 11.1% | parasite growth, % of control (lower = inhibition) [3]: 6.77% | growth, % of control [4]: 3.32% | cell viability, % of control (lower = more cytotoxic) [5]: 3.63% | viability (% of control) [6]: 3.8%

C[C@@H]1COC(Nc2ccc3ncnc(Nc4ccc(OCc5nccs5)c(Cl)c4)c3c2)=N1
parasite growth, % of DMSO control [1]: 6% | parasite growth remaining, % of DMSO control (lower = more inhibition) [2]: 11.5% | parasite growth, % of control (lower = inhibition) [3]: 27.7% | growth, % of control [4]: 8.37% | cell viability, % of control (lower = more cytotoxic) [5]: 127% | viability (% of control) [6]: 13%

CNC(=O)CN1CCC(Oc2cc3c(Nc4cccc(Cl)c4F)ncnc3cc2OC)CC1
parasite growth, % of DMSO control [1]: 11.2% | parasite growth remaining, % of DMSO control (lower = more inhibition) [2]: 41.4% | parasite growth, % of control (lower = inhibition) [3]: 16% | growth, % of control [4]: 5.64% | cell viability, % of control (lower = more cytotoxic) [5]: 50.7% | viability (% of control) [6]: 7.61%

Cc1cc(N2CCOCC2)cc2[nH]c(-c3c(NC[C@@H](O)c4cccc(Cl)c4)cc[nH]c3=O)nc12
parasite growth, % of DMSO control [1]: 5.92% | parasite growth remaining, % of DMSO control (lower = more inhibition) [2]: 15.8% | parasite growth, % of control (lower = inhibition) [3]: 14% | growth, % of control [4]: 3.57% | cell viability, % of control (lower = more cytotoxic) [5]: 25% | viability (% of control) [6]: 3.1%

OCc1ccc(-c2ccc(-c3ccc(CO)s3)o2)s1
parasite growth, % of DMSO control [1]: 78.4% | parasite growth remaining, % of DMSO control (lower = more inhibition) [2]: 79.5% | parasite growth, % of control (lower = inhibition) [3]: 47.9% | growth, % of control [4]: 64.5% | cell viability, % of control (lower = more cytotoxic) [5]: 1.11% | viability (% of control) [6]: 1.47%

CC(=O)Nc1nc(C)c(-c2ccc(Cl)c(S(=O)(=O)NCCO)c2)s1
parasite growth, % of DMSO control [1]: 4.79% | parasite growth remaining, % of DMSO control (lower = more inhibition) [2]: 7.49% | parasite growth, % of control (lower = inhibition) [3]: 10% | growth, % of control [4]: 2.77% | cell viability, % of control (lower = more cytotoxic) [5]: 17.8% | viability (% of control) [6]: 18.7%

CCCn1c(=O)c2[nH]c(-c3cnn(Cc4cccc(C(F)(F)F)c4)c3)nc2n(CC)c1=O
parasite growth, % of DMSO control [1]: 62.2% | parasite growth remaining, % of DMSO control (lower = more inhibition) [2]: 73.8% | parasite growth, % of control (lower = inhibition) [3]: 43.2% | growth, % of control [4]: 51.8% | cell viability, % of control (lower = more cytotoxic) [5]: 49.4% | viability (% of control) [6]: 107%

NC1(Cc2ccc(Cl)cc2)CCN(c2ncnc3[nH]ccc23)CC1
parasite growth, % of DMSO control [1]: 19.2% | parasite growth remaining, % of DMSO control (lower = more inhibition) [2]: 31.6% | parasite growth, % of control (lower = inhibition) [3]: 23.9% | growth, % of control [4]: 5.59% | cell viability, % of control (lower = more cytotoxic) [5]: 12.2% | viability (% of control) [6]: 22.9%

CCn1nnc2c(N3CCOCC3)nc(-c3ccc(NC(=O)Nc4ccc(C(=O)N5CCN(C)CC5)cc4)cc3)nc21
parasite growth, % of DMSO control [1]: 6.79% | parasite growth remaining, % of DMSO control (lower = more inhibition) [2]: 6.26% | parasite growth, % of control (lower = inhibition) [3]: 13.6% | growth, % of control [4]: 5.28% | cell viability, % of control (lower = more cytotoxic) [5]: 28.1% | viability (% of control) [6]: 26.6%

CCOc1ccccc1OCCNC(C)Cc1ccc(OC)c(S(N)(=O)=O)c1 (stereo not drawn)
parasite growth, % of DMSO control [1]: 65.8% | parasite growth remaining, % of DMSO control (lower = more inhibition) [2]: 84.6% | parasite growth, % of control (lower = inhibition) [3]: 54.9% | growth, % of control [4]: 90.8% | cell viability, % of control (lower = more cytotoxic) [5]: 122% | viability (% of control) [6]: 97.4%
